Screens from PubChem BioAssay.
This is a sample that favours compounds with a hit; in the whole collection about 1.5% have one here.
CRFR2-BP ag = agonists of CRF-BP/CRF-R2 complex, primary screen, cell-based, HEK293, calcium dye fluorescence, uHTS; calcium dye fluorescence (FLIPR); percent of saturating CRF peptide response; hit rate 0.46% among 350,000; CRF-binding protein / CRF receptor 2 complex (human); activation, % at 13.2 µM;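 active = activation of at least 50%, plus an integration ratio under a set limit after plate pattern correction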
cardiac RTF act = cardiac RTF calcium sensitivity activators, primary screen, biochemical, IANBD-TnC fluorescence, EC20 calcium; AID 493008, 2010; hit rate 0.24% among 340,000; activation, % at 7.2 µM; IANBD-labeled TnC RTF fluorescence at EC20 calcium; 0% EC20 calcium, 100% full calcium; Troponin I, cardiac muscle (Homo sapiens) + Troponin T, cardiac muscle (Homo sapiens) + …;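 active = activation above the mean over all tested compounds plus 3 SD, cut at about 30% in these data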;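 also: rise in fluorescence read as greater calcium sensitivity of cardiac thin filaments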
CRFR2-BP antag = antagonists of CRF-BP/CRF-R2 complex, primary screen, cell-based, HEK293, calcium dye fluorescence, uHTS; CRF-induced calcium fluorescence; inhibition, % at 11.8 µM; hit rate 0.59% among 350,000;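 active = inhibition of the ligand-induced calcium signal above about 50% at the single tested concentration, limit read from the data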
IDE act = human IDE activators in live cells, primary screen, fluorescence polarization, HEK cells, FAbeta-B substrate. Insulin-degrading enzyme (Homo sapiens), P14735. FAbeta-B cleavage; 0% vehicle, 100% cell-free pure enzyme wells. hit rate 0.073% among 340,000. AID 493087, 2011. activation, % at 5.96 µM;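 active = activation above the mean of all tested compounds plus 3 SD, set per screening campaign, cut at about 17% in these data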
IDE cell inh = human IDE inhibitors in live cells, primary screen, fluorescence polarization, HEK cells, FAbetaB substrate; AID 434962, 2010; inhibition, % at 5.59 µM; hit rate 0.41% among 320,000; FAbetaB cleavage; Insulin-degrading enzyme (Homo sapiens), P14735;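 active = percent inhibition above the average of all tested compounds plus 3 SD, set per screening campaign, cut at about 16% in these data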;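 also: IDE supplied by intact live HEK cells; FP after avidin binding of uncleaved biotin substrate so inhibition keeps polarization high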
Cardiac RTF inh = cardiac RTF calcium sensitivity inhibitors, primary screen, biochemical, IANBD-TnC fluorescence, EC70 calcium; Troponin I, cardiac muscle (Homo sapiens) + Troponin T, cardiac muscle (Homo sapiens) + …; IANBD-labeled cardiac RTF, Ca2+ fluorescence; inhibition, % at 7.15 µM; hit rate 0.12% among 340,000; AID 493244, 2011;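 active = inhibition above the mean inhibition of all tested compounds plus 3 SD, cut at about 17% in these data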;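 also: assay run at fixed EC70 calcium of 1.6 mM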
Of the large screens only hits and unclear results are named; the others gave an inactive call.

Cc1ccc(S(=O)(=O)N(Cc2ccccc2)c2ccccc2C(=O)NCc2ccco2)cc1	CRFR2-BP antag 71
CSc1c(CC(=O)NCCCO)n(Cc2ccccc2)c2ccccc12	none
Cc1cccc(-c2noc(C(C)NC(=O)c3ccco3)n2)c1 (stereo unspecified)	CRFR2-BP antag 108
O=C(O)C(Cc1ccccc1)N1C(=O)/C(=C/c2ccccc2)SC1=S (stereo unspecified)	none
Fc1cccc(Cl)c1-c1nnc2ccc(C(F)(F)F)cn12	CRFR2-BP ag 50
O=C1CCCN1c1ccc(S(=O)(=O)Oc2ccc(Cl)cc2)cc1[N+](=O)[O-]	none
NC(=O)c1sc2nc3c(c(-c4ccco4)c2c1N)CCC3	none
CN(C)CCNc1ncnc2c1sc1nc(-c3ccccc3)c3c(c12)CCCC3	IDE act 32
COc1ccc(S(=O)(=O)N2CCOC2CNC(=O)C(=O)NCCc2ccccc2)cc1C (stereo unspecified)	CRFR2-BP antag 140
CCOc1cc(/C=C/c2cccc[n+]2C)ccc1O	CRFR2-BP ag 59.3
CCC1CCCCN1C(=O)COC(=O)COc1ccc(Br)cc1 (stereo unspecified)	CRFR2-BP ag 93
CCN(CC)c1ccc2cc(C#N)c(=O)oc2c1	CRFR2-BP ag 102.1 (no result: cardiac RTF act, IDE act, Cardiac RTF inh)
COc1ccc(CNc2ncnc3c2[nH]c2cc(OC)c(OC)cc23)cc1	none
O=C(NCc1ccc(OC(F)(F)F)cc1)c1cccc2c1C(=O)c1ccc(N3CCC(Cc4ccccc4)CC3)cc1S2(=O)=O	CRFR2-BP ag 63
CCCCC(=O)N/N=C/c1ccc(-c2ccc([N+](=O)[O-])cc2)o1	none
CCOc1cccc(C(=O)Nc2cccc(-c3nnc(-c4ccccc4)o3)c2)c1	none
CC(=O)Nc1ccc(/C=N/N2C(=O)NC(C)(c3ccc(OC(F)F)cc3)C2=O)cc1 (stereo unspecified)	CRFR2-BP ag 129.8
CN(c1ccccc1)S(=O)(=O)c1ccc2c(c1)oc(=O)n2C	CRFR2-BP antag 58.9
CC(NC(=O)CCCCCNC(=O)N1CCn2c1nc1ccccc12)c1ccccc1 (stereo unspecified)	none
CCCN1CCC(N2CCCC(C(=O)O)C2)CC1 (stereo unspecified)	none
CCn1c(CCNC(=O)c2ccccc2Cl)n[nH]c1=S	CRFR2-BP antag 82
NC(=O)C1=C(c2ccccc2)c2ccccc2C1=O	CRFR2-BP ag 66.7 (no result: IDE cell inh)
CN1/C(=C\C=N\O)C(C)(C)c2ccccc21	none
COc1ccc(N(CC(=O)NCCSc2ccccn2)S(=O)(=O)c2ccc(C)cc2)cc1OC	CRFR2-BP antag 55
Cc1cc[n+](-c2[nH]c(=O)sc2/C=N/N=C(\[O-])c2ccccc2)cc1C	cardiac RTF act 55 (no result: IDE cell inh)
O=C(CSc1ncn[nH]1)Nc1cc(S(=O)(=O)N2CCCC2)ccc1Cl	CRFR2-BP antag 50.0
CCCOc1ncnc2c1[nH]c1ccc(C)cc12	IDE cell inh 37.1 (no result: cardiac RTF act, IDE act, Cardiac RTF inh)
CC1(c2ccccc2)NC(=O)N(CC(=O)Nc2ccc3c(c2)OCO3)C1=O (stereo unspecified)	none
Cc1ccc(S(=O)(=O)N2CCN(c3ncnc4scc(-c5ccccc5)c34)CC2)cc1	CRFR2-BP ag 126.5
CCN(CC)C(=O)CSc1nc2ccccc2c(=O)n1-c1cccc(OC)c1	none
CC(=O)Nc1cccc(OC(=O)c2ccoc2C)c1	CRFR2-BP ag 115
Cc1ccc(NC(=O)CSc2nc3ccccc3c(=O)n2CCCC(=O)NCCCN2CCOCC2)cc1	CRFR2-BP antag 72
OCCCc1nc2n(n1)C(c1ccccc1)C=C(c1ccc(F)cc1)N2 (stereo unspecified)	none
CCCn1c(=N)c(S(=O)(=O)c2ccccc2)cc2c(=O)n3ccccc3nc21	CRFR2-BP antag 110
COC(=O)c1c(C)[nH]c(O)c1C=Nc1ccc(Oc2ccccc2)cc1	CRFR2-BP ag 59
COC(=O)c1c(=O)n(O)c2ccc(OC)cc2[n+]1[O-]	cardiac RTF act 44
CCN(CC)CCOc1nc(C)nc2c1oc1ccccc12	none
COc1ccc(/C(C)=N/NC(=O)CNC(=O)/C=C\c2ccco2)cc1	none
COc1ccc(NC(=O)Cc2c(SC)c3ccccc3n2Cc2ccccc2)cc1	CRFR2-BP antag 60
CC(=O)/C=C/n1c(=S)oc2ccccc21	CRFR2-BP antag 70 (no result: cardiac RTF act, IDE act, Cardiac RTF inh)
N#Cc1nc(COc2ccc(Br)cc2)oc1N1CCCCCC1	none
CCOc1ccccc1CN1CCNC(=O)C1CC(=O)NCc1ccccn1 (stereo unspecified)	none
Cc1cccc(C(=O)Nc2cccc(C(=O)Nc3cc(C)ccn3)c2)c1	none
O=C(CSCc1ccc(F)cc1)NCc1cccs1	none
Cc1cc(C)c(NC(=O)c2cnn(C)c2)c(C)c1	none
CCN(CC)CCCOc1nc(C)nc2c1oc1ccccc12	Cardiac RTF inh 36 (no result: IDE cell inh)
COc1cc(/C=C2\CCCc3c2nc2ccccc2c3C(=O)O)cc(Br)c1O	none
O=C(COc1ccccc1)N1CCN(C(=O)c2ccc([N+](=O)[O-])cc2)CC1	none
Cn1cc(Br)c(-c2cccc(NC(=O)CC(C)(C)CC(=O)O)c2)n1	none
COC(=O)[C@H](Cc1ccccc1)NC(=O)O[C@@H]1C(=O)c2cc(Br)ccc2O[C@H]1c1cccc(OC)c1	none (no result: CRFR2-BP ag, cardiac RTF act, CRFR2-BP antag, IDE act, Cardiac RTF inh)
CCOC(=O)CSC1=C(C#N)C(c2ccc(F)cc2)C(C(C)=O)=C(C)N1 (stereo unspecified)	none
CCN(CC)c1ccc(/C=C/c2cccc[n+]2C)c(OC)c1	CRFR2-BP ag 55, cardiac RTF act 75, IDE cell inh 28
Cc1nc2c(c(=O)c3ccccc3n2C)c(=O)n1C1CCCCCC1	CRFR2-BP ag 51.0
COc1ccc2c(CCNC(N)=S)c[nH]c2c1	none
CC1CC(C)CN(C2CCCCC2NS(=O)(=O)c2ccc(Cl)cc2)C1 (stereo unspecified)	CRFR2-BP ag 55
CC(C)Cn1c(-c2ccco2)nc2c(c(=O)c3ccccc3n2C)c1=O	none (no result: CRFR2-BP ag, cardiac RTF act, CRFR2-BP antag, IDE act, Cardiac RTF inh)
O=C(CCCc1ccccc1)N1CCN(c2ccc([N+](=O)[O-])cc2)CC1	CRFR2-BP antag 68
CCn1c(CCNC(=O)c2ccc(Cl)cc2Cl)n[nH]c1=S	none
CN(C)c1ccc(/C=C/c2cc[n+]([O-])cc2)cc1	IDE cell inh 22 (no result: CRFR2-BP ag, cardiac RTF act, CRFR2-BP antag, IDE act, Cardiac RTF inh)
CC(=O)c1c(C(C)=O)c(C)n(-c2cccc([N+](=O)[O-])c2)c1C	none
CC(C)OCCCNc1ncnc2c1[nH]c1ccccc12	none
CCN1C(=O)c2ccc(C(=O)O)cc2C1=O	none
CC(C)(C)C(=O)NC(=S)NNC(=O)C(c1ccccc1)c1ccccc1	CRFR2-BP ag 192
